More than one record can exist for a structure, and the calls need not agree. Activity calls are given as the source filed them. Rule for the calls: active = hit-call score of the fitted dose curve at least 0.9, where 1 is the maximum; inactive = score below 0.9.
Test: ATG_CMV_CIS: Attagene CIS-FACTORIAL HepG2 Assay for human CMV (Internal Marker) (AID 2282928);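 note: endpoint acts as a background internal control marker rather than a target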
Conditions: HepG2 CMV promoter reporter, transcription factor profiling; actives raise or lower the signal
Outline: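 Cell system: HepG2, transiently transfected multiple reporter units under cis promoters. Exposure: 24 h. Detection: RT-PCR, FAM labeling, HpaI digestion, capillary electrophoresis. Analysis: bidirectional, DMSO baseline.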

Q: With CCCCC(CC)COC(=O)CCCCC(=O)OCc1ccccc1 (configuration not stated) as the compound, how does the outcome read?
A: Its outcome is “inactive”.

Q: Which AC50 does the source give for FC(F)(I)C(F)(F)C(F)(F)C(F)(F)C(F)(F)C(F)(F)I here?
A: The AC50 was 9.48 µM (active).

Q: For Cc1oc(-c2ccccc2)nc1CCOc1ccc(C[C@H](Nc2ccccc2C(=O)c2ccccc2)C(=O)O)cc1, which outcome is on record?
A: The outcome was “inactive”.

Q: For CN1CCC[C@H]1c1cccnc1, which outcome is on record?
A: Its outcome is “inactive”.

Q: Which outcome does the source give for COCC(C)OCC(C)O (configuration not stated) here?
A: The outcome was “inactive”.

Q: With CN1CCN(c2ccccc2/C=C2\SCCN(c3ccc(Cl)c(Cl)c3)C2=O)CC1 as the compound, how does the outcome read?
A: Its outcome is “inactive”.

Q: For CC(C)(C)CC(C)(C)c1ccc(O)c(-n2nc3ccccc3n2)c1, which AC50 is on record?
A: Its AC50 is 61.4 µM (active).

Q: Which outcome does the source give for C[C@@H]1C[C@H]2[C@@H]3CCC4=CC(=O)C=C[C@]4(C)[C@@]3(F)[C@@H](O)C[C@]2(C)[C@@]1(O)C(=O)COP(=O)(O)O here?
A: Its outcome is “inactive”.

Q: Which outcome does the source give for CCc1nn(C2CCCCC2)c2cc(C3(C#N)CCC(C(=O)O)CC3)ccc12 (configuration not stated) here?
A: The outcome was “inactive”.

Q: With N#C[C@@H]1CC(F)(F)CN1C(=O)CNC1CC2CCC(C1)N2c1ncccn1 (some centres not stated) as the compound, how does the outcome read?
A: The outcome was “inactive”.

Q: With CCCCCCCCC(=O)O as the compound, how does the outcome read?
A: Its outcome is “inactive”.

Q: Which AC50 does the source give for NC(=O)N(O)[C@@H]1C=C[C@H](Oc2cccc(Oc3ccc(F)cc3)c2)C1 here?
A: Its AC50 is 7.56 µM (active).

Q: For CC(=O)CC(C)(C)O, which outcome is on record?
A: Its outcome is “inactive”.

Q: With CCCCCCCCCCCCCC[N+](C)(C)C as the compound, how does the AC50 read?
A: Its AC50 is 15.2 µM (active).

Q: And the outcome?
A: The outcome was “inactive”.

Q: Which AC50 does the source give for CC(=O)NC1(c2cccc(F)c2)CCN(CC[C@@]2(c3ccc(Cl)c(Cl)c3)CN(c3ccccc3)C(=O)CO2)CC1 here?
A: The AC50 was 45.2 µM (active).

Q: For CCCCCCCCCCCCc1ccccc1S(=O)(=O)O, which outcome is on record?
A: The outcome was “inactive”.

Q: With Cc1cc(CCN2CCN(c3nsc4ccccc34)CC2)cc2c1NC(=O)CC2(C)C as the compound, how does the outcome read?
A: Its outcome is “inactive”.

Q: Which outcome does the source give for CCCCCCC(=O)O here?
A: The outcome was “inactive”.

Q: With Cc1ccc(S(=O)(=O)O)c(C)c1 as the compound, how does the outcome read?
A: Its outcome is “inactive”.

Q: With NCC(F)(F)C(F)(F)C(F)(F)C(F)(F)C(F)(F)C(F)(F)C(F)(F)F as the compound, how does the outcome read?
A: Its outcome is “inactive”.

Q: Which outcome does the source give for O=[N+]([O-])c1ccc(O)cc1 here?
A: Its outcome is “inactive”.

Q: For CC(C)(C)c1cccc(C(C)(C)C)c1O, which AC50 is on record?
A: The AC50 was 100 µM (active).

Q: Which outcome does the source give for CCCCCCCC(=O)O here?
A: Its outcome is “inactive”.

Q: With CCCCC[C@H](O)CC(=O)CCc1ccc(O)c(OC)c1 as the compound, how does the outcome read?
A: The outcome was “inactive”.

Q: For CCc1ccc(CCOc2ccc(CC3SC(=O)NC3=O)cc2)nc1 (configuration not stated), which outcome is on record?
A: The outcome was “inactive”.

Q: Which outcome does the source give for CC(O)C(=O)O (configuration not stated) here?
A: Its outcome is “inactive”.

Q: For CC(C)CCCCCCOC(=O)CCCCC(=O)OCCCCCCC(C)C, which outcome is on record?
A: The outcome was “inactive”.

Q: Which AC50 does the source give for O=C1OC2(c3ccccc31)c1cc(Br)c(O)c(Br)c1Oc1c2cc(Br)c(O)c1Br here?
A: The AC50 was 93 µM (active).

Q: What about the outcome of the same compound?
A: Its outcome is “inactive”.

Q: Which outcome does the source give for COCC(C)O (configuration not stated) here?
A: The outcome was “inactive”.

Q: Which outcome does the source give for CCCCCCCCCCCCCCCS(=O)(=O)Oc1ccccc1 here?
A: Its outcome is “inactive”.

Q: Which AC50 does the source give for Cc1cc(C)c(O)c(C)c1 here?
A: The AC50 was 100 µM (active).

Q: For C#C[C@]1(O)CC[C@H]2[C@@H]3CCC4=CC(=O)CC[C@@H]4[C@H]3CC[C@@]21C, which outcome is on record?
A: The outcome was “inactive”.

Q: For CC(C)(C)c1ccc(O)c(C(C)(C)C)c1, which outcome is on record?
A: Its outcome is “inactive”.

Q: With Oc1cccc(O)c1 as the compound, how does the outcome read?
A: The outcome was “inactive”.

Q: For CC[C@H](C)[C@@H](C(=O)O)n1sc2ccccc2c1=O, which outcome is on record?
A: The outcome was “inactive”.
